From article PMC8384837, “Expanding the binding specificity for RNA recognition by a PUF domain”
Numbering of substitutions follows the chain as printed.

Tests used:
Experiment in all cases: yeast three-hybrid, YBZ-1, SC-Leu-His + 0.5 mM 3-AT, 4 days
Conditions in all cases: tags: N-Gal4 AD-HA kept; label: inside an RPR1-promoter hybrid RNA with tandem MS2 sites; ssRNA
PUM1 PUF domain R8-HWV = PUM1 PUF domain R8-HWV (Homo sapiens, UniProt Q14671 828-1176, N1122H;Y1123W;Q1126V)
Outline: (§1)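 Repeat regions from input (SC-Leu) and selection (SC-Leu-His + 0.5 mM 3-AT) plates were PCR-amplified and Illumina-sequenced after four days of growth. The cells were strain YBZ-1 with a LexA–MS2 coat fusion and a HIS3 reporter, co-expressing Pumilio-1 PUF domain libraries and matching RNA elements from a centromeric plasmid. The interaction score is the log change in variant frequency from input to selection, taken in log2 with a pseudocount of 1 for absent variants.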

PUM1 PUF domain R5-RSQ = PUM1 PUF domain R5-RSQ (Homo sapiens, UniProt Q14671 828-1176, C1007R;R1008S)
Outline: as §1

PUM1 PUF domain R5-RHV = PUM1 PUF domain R5-RHV (Homo sapiens, UniProt Q14671 828-1176, C1007R;R1008H;Q1011V)
Outline: as §1

PUM1 PUF domain R4-SRM = PUM1 PUF domain R4-SRM (Homo sapiens, UniProt Q14671 828-1176, N971S;H972R;Q975M)
Outline: as §1

PUM1 PUF domain R4-ANS = PUM1 PUF domain R4-ANS (Homo sapiens, UniProt Q14671 828-1176, N971A;H972N;Q975S)
Outline: as §1

PUM1 PUF domain R4-CNA = PUM1 PUF domain R4-CNA (Homo sapiens, UniProt Q14671 828-1176, N971C;H972N;Q975A)
Outline: as §1

PUM1 PUF domain R4-GCC = PUM1 PUF domain R4-GCC (Homo sapiens, UniProt Q14671 828-1176, N971G;H972C;Q975C)
Outline: as §1

PUM1 PUF domain R3-EFT = PUM1 PUF domain R3-EFT (Homo sapiens, UniProt Q14671 828-1176, C935E;R936F;Q939T)
Outline: as §1

PUM1 PUF domain R1-QWK = PUM1 PUF domain R1-QWK (Homo sapiens, UniProt Q14671 828-1176, S863Q;R864W;Q867K)
Outline: as §1

PUM1 PUF domain R1-RRA = PUM1 PUF domain R1-RRA (Homo sapiens, UniProt Q14671 828-1176, S863R;Q867A)
Outline: as §1

PUM1 PUF domain R1-RLM = PUM1 PUF domain R1-RLM (Homo sapiens, UniProt Q14671 828-1176, S863R;R864L;Q867M)
Outline: as §1

PUM1 PUF domain R5-RCV = PUM1 PUF domain R5-RCV (Homo sapiens, UniProt Q14671 828-1176, C1007R;R1008C;Q1011V)
Outline: as §1

PUM1 PUF domain R5-RMG = PUM1 PUF domain R5-RMG (Homo sapiens, UniProt Q14671 828-1176, C1007R;R1008M;Q1011G)
Outline: as §1

PUM1 PUF domain R6-IWL = target: T1, PUM1 PUF domain R6-IWL (Homo sapiens, UniProt Q14671 828-1176, N1043I;Y1044W;Q1047L)
T1 sequence: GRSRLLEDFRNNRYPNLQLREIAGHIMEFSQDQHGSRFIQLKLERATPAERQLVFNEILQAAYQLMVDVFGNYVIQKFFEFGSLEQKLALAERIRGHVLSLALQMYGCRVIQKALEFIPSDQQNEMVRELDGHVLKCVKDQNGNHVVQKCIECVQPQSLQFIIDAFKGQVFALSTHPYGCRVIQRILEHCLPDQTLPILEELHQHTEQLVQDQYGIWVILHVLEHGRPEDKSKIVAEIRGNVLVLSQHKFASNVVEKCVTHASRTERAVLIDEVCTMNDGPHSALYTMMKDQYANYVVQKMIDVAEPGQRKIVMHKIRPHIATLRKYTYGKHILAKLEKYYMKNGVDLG
Outline: as §1

PUM1 PUF domain R6-HHR = target: T2, PUM1 PUF domain R6-HHR (Homo sapiens, UniProt Q14671 828-1176, N1043H;Y1044H;Q1047R)
T2 sequence: T1 sequence with I216H, W217H, L220R
Outline: as §1

PUM1 PUF domain R3-VFY = PUM1 PUF domain R3-VFY (Homo sapiens, UniProt Q14671 828-1176, C935V;R936F;Q939Y)
Outline: as §1

PUM1 PUF domain R4-EPS = PUM1 PUF domain R4-EPS (Homo sapiens, UniProt Q14671 828-1176, N971E;H972P;Q975S)
Outline: as §1

PUM1 PUF domain R4-GHF = PUM1 PUF domain R4-GHF (Homo sapiens, UniProt Q14671 828-1176, N971G;Q975F)
Outline: as §1

PUM1 PUF domain R3-RRS = PUM1 PUF domain R3-RRS (Homo sapiens, UniProt Q14671 828-1176, C935R;Q939S)
Outline: as §1

PUM1 PUF domain R5-EAC = PUM1 PUF domain R5-EAC (Homo sapiens, UniProt Q14671 828-1176, C1007E;R1008A;Q1011C)
Outline: as §1

GGCUAGAACUAGUGGAUCCCCCGGCGCCCGGCGGCUCGAGCCCGGGUAAGCGUAAAUAGUCUGCAUGCCGCCGGGCGCCAUGCCUGCAGGUCGACUCUAGAAAACAUG
binding signal (PUM1 PUF domain R8-HWV): 4.26 log2 enrichment (interaction score)

GGCUAGAACUAGUGGAUCCCCCGGCGCCCGGCGGCUCGAGCCCGGGUAAGUGUUAAUAGUCUGCAUGCCGCCGGGCGCCAUGCCUGCAGGUCGACUCUAGAAAACAUG
binding signal (PUM1 PUF domain R5-RSQ): 4.05 log2 enrichment (interaction score)
binding signal (PUM1 PUF domain R5-RHV): 5.95 log2 enrichment (interaction score)

GGCUAGAACUAGUGGAUCCCCCGGCGCCCGGCGGCUCGAGCCCGGGUAAGUGUAUAUAGUCUGCAUGCCGCCGGGCGCCAUGCCUGCAGGUCGACUCUAGAAAACAUG
binding signal (PUM1 PUF domain R4-SRM): 2.54 log2 enrichment (interaction score)
binding signal (PUM1 PUF domain R4-ANS): 2.51 log2 enrichment (interaction score)
binding signal (PUM1 PUF domain R4-CNA): 1.78 log2 enrichment (interaction score)
binding signal (PUM1 PUF domain R4-GCC): 3.64 log2 enrichment (interaction score)

GGCUAGAACUAGUGGAUCCCCCGGCGCCCGGCGGCUCGAGCCCGGGUAAGUGUAAGUAGUCUGCAUGCCGCCGGGCGCCAUGCCUGCAGGUCGACUCUAGAAAACAUG
binding signal (PUM1 PUF domain R3-EFT): 3.92 log2 enrichment (interaction score)

GGCUAGAACUAGUGGAUCCCCCGGCGCCCGGCGGCUCGAGCCCGGGUAAGUGUAAAUCGUCUGCAUGCCGCCGGGCGCCAUGCCUGCAGGUCGACUCUAGAAAACAUG
binding signal (PUM1 PUF domain R1-QWK): 5.98 log2 enrichment (interaction score)
binding signal (PUM1 PUF domain R1-RRA): 2.68 log2 enrichment (interaction score)
binding signal (PUM1 PUF domain R1-RLM): 3.34 log2 enrichment (interaction score)

GGCUAGAACUAGUGGAUCCCCCGGCGCCCGGCGGCUCGAGCCCGGGUAAGUGUCAAUAGUCUGCAUGCCGCCGGGCGCCAUGCCUGCAGGUCGACUCUAGAAAACAUG
binding signal (PUM1 PUF domain R5-RSQ): 4.6 log2 enrichment (interaction score)
binding signal (PUM1 PUF domain R5-RCV): 2.81 log2 enrichment (interaction score)
binding signal (PUM1 PUF domain R5-RHV): 5.74 log2 enrichment (interaction score)
binding signal (PUM1 PUF domain R5-RMG): 2.42 log2 enrichment (interaction score)

GGCUAGAACUAGUGGAUCCCCCGGCGCCCGGCGGCUCGAGCCCGGGUAAGUGUACAUAGUCUGCAUGCCGCCGGGCGCCAUGCCUGCAGGUCGACUCUAGAAAACAUG
binding signal (PUM1 PUF domain R4-SRM): 2.16 log2 enrichment (interaction score)
binding signal (PUM1 PUF domain R4-ANS): 2.23 log2 enrichment (interaction score)
binding signal (PUM1 PUF domain R4-CNA): 2.26 log2 enrichment (interaction score)
binding signal (PUM1 PUF domain R4-GCC): 1.75 log2 enrichment (interaction score)

GGCUAGAACUAGUGGAUCCCCCGGCGCCCGGCGGCUCGAGCCCGGGUAAGUGUAAAUGGUCUGCAUGCCGCCGGGCGCCAUGCCUGCAGGUCGACUCUAGAAAACAUG
binding signal (PUM1 PUF domain R1-RLM): 1.69 log2 enrichment (interaction score)

GGCUAGAACUAGUGGAUCCCCCGGCGCCCGGCGGCUCGAGCCCGGGUAAGUGUAAAUUGUCUGCAUGCCGCCGGGCGCCAUGCCUGCAGGUCGACUCUAGAAAACAUG
binding signal (PUM1 PUF domain R1-RRA): 1.49 log2 enrichment (interaction score)
binding signal (PUM1 PUF domain R1-RLM): 3.95 log2 enrichment (interaction score)

GGCUAGAACUAGUGGAUCCCCCGGCGCCCGGCGGCUCGAGCCCGGGUAAGUGUAAAUAGUCUGCAUGCCGCCGGGCGCCAUGCCUGCAGGUCGACUCUAGAAAACAUG
binding signal (PUM1 PUF domain R5-RSQ): 1.05 log2 enrichment (interaction score)
binding signal (PUM1 PUF domain R6-IWL): 3.09 log2 enrichment (interaction score)
binding signal (PUM1 PUF domain R6-HHR): 5.44 log2 enrichment (interaction score)
binding signal (PUM1 PUF domain R4-SRM): 3.86 log2 enrichment (interaction score)
binding signal (PUM1 PUF domain R5-RHV): 2.87 log2 enrichment (interaction score)
binding signal (PUM1 PUF domain R3-VFY): 6.12 log2 enrichment (interaction score)
binding signal (PUM1 PUF domain R4-EPS): 3.28 log2 enrichment (interaction score)
binding signal (PUM1 PUF domain R3-EFT): 4.71 log2 enrichment (interaction score)
binding signal (PUM1 PUF domain R4-GHF): 4.42 log2 enrichment (interaction score)
binding signal (PUM1 PUF domain R4-ANS): 2.16 log2 enrichment (interaction score)
binding signal (PUM1 PUF domain R4-GCC): 1.5 log2 enrichment (interaction score)
binding signal (PUM1 PUF domain R8-HWV): 3.05 log2 enrichment (interaction score)

GGCUAGAACUAGUGGAUCCCCCGGCGCCCGGCGGCUCGAGCCCGGGUAAGUGUAAUUAGUCUGCAUGCCGCCGGGCGCCAUGCCUGCAGGUCGACUCUAGAAAACAUG
binding signal (PUM1 PUF domain R3-RRS): 3.9 log2 enrichment (interaction score)
binding signal (PUM1 PUF domain R3-VFY): 5.89 log2 enrichment (interaction score)
binding signal (PUM1 PUF domain R3-EFT): 2.45 log2 enrichment (interaction score)

GGCUAGAACUAGUGGAUCCCCCGGCGCCCGGCGGCUCGAGCCCGGGUAAGUGUGAAUAGUCUGCAUGCCGCCGGGCGCCAUGCCUGCAGGUCGACUCUAGAAAACAUG
binding signal (PUM1 PUF domain R5-EAC): 3.49 log2 enrichment (interaction score)
